“And” between values parts separate entries of the source, which are not always exact repeats. Equal values may be shown once. Results filed as inconclusive are left out. The source made the active and inactive calls. The call rests on the fitted dose curve; in most records, active means well fitted cell-killing curve with a large enough effect; inconclusive means small, poorly fitted or top-dose-only effect, or effect the other way; inactive means no such curve, though single readings can be large or run the other way.
What was measured:
[1] = Viability qHTS for spleen associated tyrosine kinase inhibitor (SYKi) naive MV4-11 cells (AID 1963823); further: nearly all actives have a fitted effect of over 40% in size
How it was run: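 SYK inhibitor-naive MV4-11 cells, 500 per well, exposed to compounds for 72 hr at 37 C, 5% CO2. Viability read as CellTiter-Glo luminescence after 10 min at room temperature.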

[2] = Viability qHTS for spleen associated tyrosine kinase inhibitor (SYKi) drug resistant MV4-11 cells (AID 1963824); further: nearly all actives have a fitted effect of over 35% in size
How it was run: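 SYK inhibitor-resistant MV4-11 AML cells, 500 per well, added to predispensed compounds and incubated 72 hr at 37 C, 5% CO2. Viability measured by CellTiter-Glo luminescence after 10 min at room temperature.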
Potency means the concentration at half of the fitted maximal effect.

Clc1ccc2c(c1)N=C(N1CCNCC1)c1ccccc1N2
Potency [1]: 20.6 µM (active)
Potency [2]: 20600 nM (active)

OC[C@H]1O[C@@H](Oc2cc(O)c3c(c2)O[C@@H](c2ccc(O)cc2)[C@H](O)C3)[C@H](O)[C@@H](O)[C@@H]1O
Potency [1]: inactive
Potency [2]: inactive

CCC(C)(NC(=O)C(CCC(N)=O)NC(=O)C1CC(O)CN1C(=O)C(C)(C)NC(=O)C(C)(C)NC(=O)C(CC(C)C)NC(=O)CNC(=O)C(NC(=O)C(C)(C)NC(=O)C(C)(C)NC(=O)C(C)(C)NC(=O)C(Cc1ccccc1)NC(C)=O)C(C)C)C(=O)N1CC(O)CC1C(=O)NC(C)(C)C(=O)NC(CO)Cc1ccccc1 (stereo unspecified)
Potency [1]: 1.74 µM (active)
Potency [2]: 616 nM (active)

CN1CCN(c2nc(C3=C(c4c[nH]c5ccccc45)C(=O)NC3=O)c3ccccc3n2)CC1
Potency [1]: 206 nM (active) and 833 nM (active)
Potency [2]: 461 nM (active) and 2.35 µM (active)

CC(C)C(O)(CO)CCO[C@@H]1O[C@H](CO[C@H]2OC[C@](O)(CO)[C@H]2O)[C@@H](O)[C@H](O)[C@H]1O (stereo partly specified)
Potency [1]: inactive
Potency [2]: inactive

Clc1ccc(Cn2c(CN3CCCC3)nc3ccccc32)cc1
Potency [1]: 14.8 µM (active)
Potency [2]: 15 µM (active) and 14.8 µM (active)

CC1(C)CC[C@]2(C(=O)OC3OC(CO)C(O)C(O)C3O)CC[C@]3(C)C(=CCC4[C@@]5(C)CC[C@H](OC6OC(C(=O)O)C(O)C(O)C6O)C(CO)(CO)C5CC[C@]43C)[C@@H]2C1 (stereo partly specified)
Potency [1]: 0.693 µM (active)
Potency [2]: 438 nM (active)

COc1cc(C2Oc3c(OC)cc(/C=C/C(=O)OC[C@H]4O[C@@H](OC(C)(C)C(=O)O)[C@H](O)[C@@H](O)[C@@H]4O)cc3C2CO)ccc1O (stereo partly specified)
Potency [1]: inactive
Potency [2]: inactive

— PubChem BioAssay (NCATS)
